What all share (assay type): functional
Experiment [1] relates to Plasmodium falciparum. The experiment in a line: GSK_TCMDC: Inhibition of Plasmodium falciparum 3D7 in whole red blood cells, using parasite LDH activity as an index of growth. Test compounds present at 2uM.
Experiment [2] has as its system Plasmodium falciparum. The experiment in a line: GSK_TCMDC: Inhibition of Plasmodium falciparum Dd2 in whole red blood cells, using parasite LDH activity as an index of growth. Test compounds present at 2uM.
The next experiment has as its system HepG2. The experiment in a line: GSK_TCMDC: Percent inhibition of human HepG2 cell line. Test compounds present at 10uM.

The term Inhibition denotes the share of the control response that was lost under treatment. A lower Inhibition goes with little suppression. In the case of `COc1ccc(CNC2Cc3ccccc3C2)cc1-c1cccc(S(=O)(=O)NCCN2CCCC2)c1.O=C(O)C(F)(F)F`, the Inhibition came to 98% in the experiment on Plasmodium falciparum [1], 61% in the experiment on Plasmodium falciparum [2] and 48% with HepG2.

As to `Oc1ccc(CCNc2nc(N/N=C/c3ccc(Cl)cc3)nc(N3CCNCC3)n2)cc1`, the Inhibition is given as 100% in the experiment with Plasmodium falciparum [1], 68% in the experiment on Plasmodium falciparum [2] and 14% in the experiment with HepG2.

As for `COc1cc(CNCCC(C)C)ccc1OCc1cccc(COc2ccc(CNCCC(C)C)cc2OC)c1.Cl`, the Inhibition worked out at 99% with Plasmodium falciparum [1], 20% in the experiment on Plasmodium falciparum [2] and 97% in the experiment on HepG2.

In the case of `COc1ccc(C(=O)Nc2cc(Br)c3c(c2)CNCC3)cc1Br.Cl`, the Inhibition is 97% with Plasmodium falciparum [1], 8% with Plasmodium falciparum [2] and 25% in the experiment on HepG2.

Turning to `CCCN(CCC)CCCNc1ccc(C(=O)Nc2ccc(C)c(F)c2)cc1[N+](=O)[O-]`, the Inhibition stood at 100% in the experiment with Plasmodium falciparum [1], 94% in the experiment with Plasmodium falciparum [2] and 33% in the experiment on HepG2.

`CC(C)CCCC(C)NC[C@@H](O)[C@H](Cc1ccccc1)NC(=O)c1cc(N2CCCC2=O)cc(N(c2ccccc2)S(C)(=O)=O)c1` (stereo not given in full): the Inhibition was found to be 99% in the experiment on Plasmodium falciparum [1], 97% in the experiment on Plasmodium falciparum [2] and 17% in the experiment on HepG2.

On to `CCCCCCCN1CC[C@@H](CCCc2ccnc3ccc(OCC4CCCNC4)cc23)[C@@H](CC)C1.Cl` (stereo not given in full), for which the values for the Inhibition in the experiment on Plasmodium falciparum [1], in the experiment on Plasmodium falciparum [2] and in the experiment with HepG2 were 98%, 100% and 99%, respectively.

`O=C(NCCc1ccccc1)N(Cc1cccc(-c2ccc(CNCCc3ccccc3)cc2)c1)C1CCN(Cc2ccccc2)CC1.O=C(O)C(F)(F)F`: the Inhibition in the experiment on Plasmodium falciparum [1] stood at 90%; in the experiment with Plasmodium falciparum [2], 91%; in the experiment with HepG2, 94%.

Consider `CC(C)NCc1ccc(-c2cccc(CN3CCC(c4ccccc4)CC3)c2)c(C(=O)NCC2CCCCC2)c1.O=C(O)C(F)(F)F`, for which the results for the Inhibition in the experiment on Plasmodium falciparum [1], in the experiment on Plasmodium falciparum [2] and in the experiment with HepG2 were 98%, 76% and 42%, respectively.

For the compound `CCCCCC(C)C(C)c1cc(O)c2c(c1)OC(C)(C)CC2(O)c1ccccn1` (stereo not given), the Inhibition in the experiment on Plasmodium falciparum [1] was 98%; in the experiment with Plasmodium falciparum [2], 3%; in the experiment with HepG2 it was 0%.

In the case of `Cc1cc2nc(-c3ccc(OCC(=O)NCc4ccc(C(C)(C)C)cc4)cc3)[nH]c2cc1C`, the Inhibition with Plasmodium falciparum [1] is reported as 94%; in the experiment with Plasmodium falciparum [2], 0%; with HepG2, 11%.

In the case of `Cc1ccccc1C1CCN(c2ccc(C(=O)Nc3ccc(F)cc3)cn2)CC1.O=C(O)C(F)(F)F`, the Inhibition is 96% with Plasmodium falciparum [1], 96% in the experiment with Plasmodium falciparum [2] and 45% in the experiment on HepG2.

`CC(CN(C)C)C(=O)Nc1cccc(-c2ccc(-c3nc4ccccc4[nH]3)cc2)c1` (stereo not given): the Inhibition in the experiment on Plasmodium falciparum [1] came out at 98%; in the experiment on Plasmodium falciparum [2], 25%; in the experiment with HepG2, 1%.

Take `Cc1cccc(N2C(N)=NC(N)=NC2(C)C)c1C.Cl`: the Inhibition in the experiment with Plasmodium falciparum [1] came out at 90%; in the experiment on Plasmodium falciparum [2], 0%; in the experiment with HepG2 it was 0%.

For the compound `Cc1cccc2nc(-c3ccc(-c4ccc(CN5CCN(C6CCN(C)CC6)CC5)cc4)cc3)[nH]c12.O=C(O)C(F)(F)F`, the Inhibition in the experiment with Plasmodium falciparum [1] stood at 100%; in the experiment with Plasmodium falciparum [2], 100%; with HepG2, 99%.

Turning to `Cc1cccc2nc(-c3cccc(-c4cccc(NC(=O)c5cnn6cccnc56)c4)c3)[nH]c12`, the values for the Inhibition in the experiment on Plasmodium falciparum [1], in the experiment with Plasmodium falciparum [2] and in the experiment on HepG2 were 100%, 17% and 14%, respectively.

As for `O=C(/C=C/c1ccc(Cl)c(Cl)c1)N1CCC(CCN2CCC(c3c[nH]c4ccccc34)CC2)CC1`, the Inhibition was determined as 100% in the experiment with Plasmodium falciparum [1], 44% with Plasmodium falciparum [2] and 56% with HepG2.

Regarding `O=C(O)C(F)(F)F.c1cc(CNCCN2CCNCC2)cc(-c2cccc(-c3nc4ccccc4[nH]3)c2)c1`, the Inhibition in the experiment with Plasmodium falciparum [1] came out at 89%; with Plasmodium falciparum [2], 1%; in the experiment with HepG2 it was 11%.

On to `CC(C)C1C(O)=C(c2ccc3ccccc3c2)C(=O)N1Cc1ccsc1` (stereo not given), for which the Inhibition in the experiment on Plasmodium falciparum [1] is given as 88%; in the experiment with Plasmodium falciparum [2], 82%; in the experiment with HepG2, 11%.

On to `CS(=O)(=O)c1cccc(-c2cnc(N)c3cc(-c4ccc5c(c4)OCO5)ccc23)c1.O=CO`, for which the Inhibition in the experiment with Plasmodium falciparum [1] is on record as 91%; with Plasmodium falciparum [2] it was 23%; in the experiment with HepG2, 37%.

`CC(C)c1ccc2[nH]c(C(=O)NC3CCC(N4CCCc5ccc(C#N)cc5C4)CC3)cc2c1` (stereo not given): the figures for the Inhibition in the experiment with Plasmodium falciparum [1], with Plasmodium falciparum [2] and with HepG2 were 91%, 27% and 48%, respectively.

With `C[C@@H](CC1CCCCC1)OC(=O)N[C@H]1CCN(C#N)C1`, the results for the Inhibition with Plasmodium falciparum [1], in the experiment with Plasmodium falciparum [2] and with HepG2 were 95%, 83% and 7%, respectively.

With `CS(=O)(=O)c1ccc(CCNCc2ccc(-c3ccc(CN(C(=O)c4cccc(C#N)c4)C4CCN(Cc5ccccc5)CC4)cc3)nc2)cc1.O=C(O)C(F)(F)F`, the Inhibition with Plasmodium falciparum [1] is given as 96%; with Plasmodium falciparum [2], 56%; with HepG2 it was 20%.

On to `COc1ccc2nccc([C@@H](O)CN3CCC(NCc4ccc5c(c4)NC(=O)C(C)S5)CC3)c2c1.O=C(O)C(=O)O` (stereo not given in full), for which the values for the Inhibition in the experiment on Plasmodium falciparum [1], in the experiment on Plasmodium falciparum [2] and in the experiment with HepG2 were 99%, 72% and 7%, respectively.

With `CC(C)COc1ccc(C(O)C(CN2CCCCC2)c2ccccc2)cc1` (stereo not given), the Inhibition in the experiment with Plasmodium falciparum [1] is reported as 93%; in the experiment on Plasmodium falciparum [2] it was 89%; in the experiment with HepG2 it was 11%.

`COc1ccc(NC(=O)c2csc(-c3cc(NC(=O)c4ccnc(N5CCCC5)c4)ccc3C)c2)cc1N1CCN(C)CC1.O=C(O)C(F)(F)F`: the figures for the Inhibition in the experiment with Plasmodium falciparum [1], in the experiment on Plasmodium falciparum [2] and in the experiment on HepG2 were 100%, 80% and 4%, respectively.

Consider `Oc1ccccc1CN(CCCN(Cc1ccccn1)Cc1ccccc1O)Cc1ccccn1`, for which the results for the Inhibition in the experiment on Plasmodium falciparum [1], with Plasmodium falciparum [2] and in the experiment with HepG2 were 92%, 92% and 64%, respectively.

Take `O=C(Nc1cccc(CCNCc2ccccc2)c1)Nc1cccc2ccccc12.O=C(O)C(F)(F)F`: the values for the Inhibition with Plasmodium falciparum [1], in the experiment with Plasmodium falciparum [2] and with HepG2 were 100%, 8% and 13%, respectively.

Regarding `CN(c1ccc(NC(=O)Nc2cc(C(F)(F)F)ccc2F)cc1)c1ccnc(NCCN2CCOCC2)n1.O=C(O)C(F)(F)F`, the Inhibition amounted to 97% in the experiment on Plasmodium falciparum [1], 73% with Plasmodium falciparum [2] and 67% in the experiment on HepG2.

As to `Cn1cnc2c(SCc3ccccc3OCc3ccccc3)ncnc21`, the Inhibition with Plasmodium falciparum [1] came to 86%; with Plasmodium falciparum [2], 34%; in the experiment with HepG2 it was 6%.

Source of the values: ChEMBL document CHEMBL1157539, “Thousands of chemical starting points for antimalarial lead identification” (Nature, 2010).
